Nine compounds from PubChem BioAssay (NCATS) can be followed below.

Experiment [1] concerns the target Cytochrome P450 1A2 (Homo sapiens) (UniProt P05177). Description: p450-cyp1a2 (AID 410; calls by dose curve; further: potency means the concentration at half of the fitted maximal effect). Particulars: recombinant CYP1A2, luciferin-ME demethylation, luminescence; series mostly up to 57 µM. Put shortly: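 O-Demethylation of luciferin 6' methyl ether by human CYP1A2 is monitored as luciferase luminescence. Substrate sits at Km (100uM); enzyme is 20nM. Values are scaled to 57 uM furafylline as maximal inhibition.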

For experiment [2], the target named is Glucocorticoid receptor (Homo sapiens) (UniProt P04150). Description: GR-GFP Redistribution (AID 450;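 active means compounds whose dose series gives a full or clear partial fitted curve of increased nuclear translocation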; further: potency means the concentration at half of the fitted maximal effect). As to conditions: U2OS GR-GFP nuclear translocation, laser cytometry, 2 h; series mostly up to 20.6 µM.
Sequence of Glucocorticoid receptor (Homo sapiens) (P04150 whole entry, looked up): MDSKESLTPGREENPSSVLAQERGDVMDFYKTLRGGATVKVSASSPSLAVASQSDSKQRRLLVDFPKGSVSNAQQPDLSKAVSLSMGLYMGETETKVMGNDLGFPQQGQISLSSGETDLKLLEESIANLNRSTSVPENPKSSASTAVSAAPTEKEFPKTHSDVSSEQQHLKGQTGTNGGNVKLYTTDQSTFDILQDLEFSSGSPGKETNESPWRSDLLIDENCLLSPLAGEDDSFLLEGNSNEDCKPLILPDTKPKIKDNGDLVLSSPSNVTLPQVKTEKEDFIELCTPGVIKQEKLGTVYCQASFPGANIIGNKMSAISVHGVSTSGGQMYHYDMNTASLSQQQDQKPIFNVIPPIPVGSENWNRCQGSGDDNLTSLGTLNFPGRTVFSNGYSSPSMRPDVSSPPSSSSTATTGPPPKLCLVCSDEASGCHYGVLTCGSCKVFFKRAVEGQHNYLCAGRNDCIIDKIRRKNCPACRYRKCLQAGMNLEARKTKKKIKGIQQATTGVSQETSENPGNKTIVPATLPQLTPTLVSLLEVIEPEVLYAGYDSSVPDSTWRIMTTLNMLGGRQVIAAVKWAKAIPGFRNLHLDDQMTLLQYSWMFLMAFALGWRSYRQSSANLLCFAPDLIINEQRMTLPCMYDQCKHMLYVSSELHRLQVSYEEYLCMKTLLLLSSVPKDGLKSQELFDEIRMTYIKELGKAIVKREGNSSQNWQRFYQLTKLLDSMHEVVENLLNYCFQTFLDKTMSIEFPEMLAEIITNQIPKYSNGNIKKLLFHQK
Experiment [3] shares this target. Nature of the experiment: GR-EFC Redistribution (AID 451; calls by dose curve; further: potency means the concentration at half of the fitted maximal effect). Particulars: CHO-K1 GR-EFC translocation, beta-gal luminescence, 2 h. Put shortly:
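Translocation of GR-ED fusion to nuclear EA restores b-gal, read by luminescence after 1 h room-temperature detection. Engineered CHO-K1 biosensor cells, 1,000/well, exposed 2 h at 37 C to titrations up to 46 uM final.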

Experiment [4] concerns the target Mitogen-activated protein kinase 10 (Mus musculus) (UniProt Q61831). Nature of the experiment: JNK3 AlphaScreen Assay (AID 530; active means well fitted curve in either direction with a large enough effect, not every such curve was filed as active;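 further: kinase came from lysate of stimulated human HepG2 cells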; further: potency means the concentration at half of the fitted maximal effect). Particulars: JNK3 lysate, c-Jun phosphorylation; series mostly up to 57.1 µM. Put shortly:
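qHTS titrations with 15 min compound pre-incubation before adding ATP (10 uM final). Read-out: AlphaScreen of Ser73-phosphorylated biotin-GST-cJun using HepG2 lysate JNK3 activated by IL-1β and TNFα.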

The target of experiment [5] is 3',5'-cyclic-AMP phosphodiesterase 4B (Homo sapiens) (UniProt Q07343). Nature of the experiment: qHTS Assay for Inhibitors of PDE-IV (AID 607; active means well fitted activation curve with a large enough effect in the main read-out, with a control signal flat, not every such curve was filed as active; further: potency means the concentration at half of the fitted maximal effect). As to conditions: HEK293 ACTOne CNG channel cells, membrane potential fluorescence; series mostly up to 22.9 µM. Put shortly: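 Cell-based read-out of cAMP via a modified cyclic nucleotide-gated channel and membrane potential dye (535/590 nm) in HEK293 cells expressing PDE4 endogenously. Compounds tested up to 22.9 uM final; 100 uM RO 20-1724 reference.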
Sequence of 3',5'-cyclic-AMP phosphodiesterase 4B (Homo sapiens) (Q07343 whole entry, looked up): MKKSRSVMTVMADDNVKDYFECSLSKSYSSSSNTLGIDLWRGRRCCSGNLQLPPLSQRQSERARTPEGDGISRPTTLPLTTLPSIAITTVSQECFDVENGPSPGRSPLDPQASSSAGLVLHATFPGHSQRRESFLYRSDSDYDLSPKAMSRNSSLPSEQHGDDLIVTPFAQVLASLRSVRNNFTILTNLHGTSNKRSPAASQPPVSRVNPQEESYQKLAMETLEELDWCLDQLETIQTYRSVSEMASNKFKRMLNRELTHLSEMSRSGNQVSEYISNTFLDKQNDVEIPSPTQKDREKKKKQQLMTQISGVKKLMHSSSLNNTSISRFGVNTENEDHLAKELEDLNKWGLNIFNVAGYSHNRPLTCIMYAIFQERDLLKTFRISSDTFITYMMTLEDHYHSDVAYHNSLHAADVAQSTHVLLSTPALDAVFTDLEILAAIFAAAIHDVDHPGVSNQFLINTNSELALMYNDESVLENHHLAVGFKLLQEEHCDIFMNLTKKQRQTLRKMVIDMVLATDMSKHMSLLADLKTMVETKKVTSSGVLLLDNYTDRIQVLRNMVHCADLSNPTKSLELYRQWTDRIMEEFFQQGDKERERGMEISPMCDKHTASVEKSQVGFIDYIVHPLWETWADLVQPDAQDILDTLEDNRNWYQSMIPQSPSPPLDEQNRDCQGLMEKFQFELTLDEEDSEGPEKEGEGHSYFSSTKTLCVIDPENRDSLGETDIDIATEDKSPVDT

Experiment [6] has as its target Cytochrome P450 3A4 (Homo sapiens) (UniProt P08684). Description: qHTS Assay for Inhibitors and Substrates of Cytochrome P450 3A4 (AID 884). Further: potency means the concentration at half of the fitted maximal effect; nearly all actives have a fitted effect of over 50% in size. Particulars: recombinant CYP3A4, Luciferin-PPXE luminescence; series mostly up to 57.1 µM. Put shortly: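 Luminescent readout of luciferin produced by CYP3A4 (20 nM) dealkylation of Luciferin-PPXE, 25 uM (its KM). NADPH-driven reaction ran 60 min at RT after 10 min compound preincubation; data scaled to 57 uM ketoconazole as 100% inhibition.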

Experiment [7] has the same target. Description: qHTS Assay for Activators of Cytochrome P450 3A4 (AID 885). Further: nearly all actives have a fitted effect of over 65% in size. Particulars: recombinant CYP3A4, Luciferin-PPXE luminescence, 60 min; series mostly up to 57.1 µM. Put shortly: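 Luminescent readout of luciferin formed from 25 uM Luciferin-PPXE (KM level) by 20 nM CYP3A4 in 200 mM KPO4, with 60 min NADPH-driven reaction at room temperature after 10 min compound exposure. Ketoconazole (57 uM) defined 100% inhibition.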

Experiment [8] deals with DNA dC->dU-editing enzyme APOBEC-3G (Homo sapiens) (UniProt Q9HC16). Nature of the experiment: qHTS for inhibitors of Vif-A3G interactions: Validation (AID 588379). Further: 0% is about no effect. As to conditions: Vif-A3G protein interaction assay; series mostly up to 46.1 µM. Put shortly:
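Yellow fluorescence (Ex 488, Em 500-530) of Vif-coexpressing HeLa A3G-eYFP cells, scanned by Acumen cytometer, reports blocked A3G degradation. Cells plated at 700/well overnight at 37 deg C before compound addition, then a further overnight compound incubation at 37 deg C.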

Experiment [9] can be described thus: Stat Signaling Pathway (AID 446; active means well fitted curve in either direction with a large enough effect, not every such curve was filed as active;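 further: ME-180 cervical cancer cells given 40 pM IL-6 alongside compound; SIE-controlled beta-lactamase reporter measured as 460/530 nm FRET emission ratio; on the % scale 0 is the no-effect control and ±100 the full control effect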). Particulars: ME-180 (cervical carcinoma) SIE beta-lactamase reporter, IL-6 stimulated, 5 h; at 17.2 µM (top of the series) unless noted. Put shortly: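 FRET read-out (405 nm excitation, 460/530 nm emission) of a beta-lactamase reporter under a STAT-inducible element in ME-180 cervical carcinoma cells. Cells with compound receive 40 pM IL-6 for 5 h. Values are normalised to AC90 stimulation and AC90 JAK-inhibitor controls.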

Experiment [10] has as its target Guanine nucleotide-binding protein G(i) subunit alpha-1 (Homo sapiens) (UniProt P63096). Nature of the experiment: qHTS Assay for Inhibitors of RGS12 GoLoco Motif Activity (Green Fluorophore) (AID 879).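 Further: 0% = labeled peptide with Gαi1 and full inhibition = labeled peptide alone without protein; negative values mean loss of peptide binding seen as reduced polarization.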 Particulars: Galphai1/FITC-RGS12 GoLoco peptide, fluorescence polarization; series mostly up to 57.1 µM. Put shortly:
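A drop in FITC polarization marked displacement of the FITC-tagged RGS12 GoLoco peptide (10 nM) from Gαi1 (50 nM). Compounds were incubated 10 min at room temperature in Tris pH 7.5 buffer containing 150 mM NaCl, 0.1 mM GDP and 0.05% NP40; unlabeled peptide titration served as control.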

Experiment [11] can be described thus: qHTS Assay for Identification of Small Molecule Agonists for Thrombopoietin (TPO) Signaling Pathway (AID 917). Further: on the % scale 0 is the no-effect control and ±100 the full control effect. As to conditions: TPO signaling pathway reporter cells, agonist qHTS, stimulated with TPO at its EC50; series mostly up to 38.5 µM. Put shortly: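 First, Ba/F3 cells with human TPO receptor were held overnight without IL-3. Next, compounds and TPO (26 pM final) were added. After 24 hrs at 37 C, luciferase detection reagent was added and luminescence measured following 10 min at room temperature.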

In experiment [12] the target is Muscarinic acetylcholine receptor M1 (Rattus norvegicus) (UniProt P08482). Nature of the experiment: qHTS Assay for Antagonists of Acetylcholine Muscarinic M1 Receptor: Kinetic Measurement of Intracellular Calcium Response (AID 943).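 Further: Fluo-4 calcium signal as peak divided by basal fluorescence over 4 min; nearly all actives have a fitted effect of over 75% in size.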 As to conditions: M1-expressing cells, kinetic intracellular calcium fluorescence; series mostly up to 35.3 µM. Put shortly: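 Antagonism is measured as inhibition of the carbachol-evoked calcium rise in CHO cells transfected with rat M1. Cells are dye-loaded, exposed to compound for 10 min, then stimulated with 100 nM carbachol (EC80).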

Experiment [13] has as its target Pyruvate kinase (Leishmania mexicana) (UniProt Q27686). Nature of the experiment: qHTS Validation Assay for Inhibitors of Leishmania Mexicana Pyruvate Kinase (AID 945).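 Further: 0% = DMSO only neutral control wells.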 As to conditions: purified L. mexicana pyruvate kinase, enzyme activity, E451W mutant enzyme; series mostly up to 57.5 µM. Put shortly:
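Eight-point qHTS titrations in triplicate, data normalized to DMSO neutral control. Reaction: 0.2 nM LmPYK E451W mutant, 0.5 mM PEP, 0.1 mM ADP, 7 mM MgCl2, pH 7.2, one hour at room temperature; luminescent ATP detection.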

In experiment [14] the target is Pyruvate kinase PKM (Homo sapiens) (UniProt P14618). Description: qHTS Assay for Activators of Human Muscle Pyruvate Kinase (AID 954; active means well fitted curve in the direction sought with a large enough effect, not every such curve was filed as active;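 further: 0% = uninhibited enzyme and -100% = no enzyme or full thiadiazolimine inhibition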). Particulars: purified human muscle pyruvate kinase, luciferase-coupled luminescence, 1 h; series mostly up to 57.5 µM. Put shortly:
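ATP production by PKM2 detected via luciferase luminescence after 1 h room-temperature reaction (0.1 nM enzyme, PEP at Km 0.5 mM, ADP 0.1 mM, pH 7.2 imidazole buffer). Inhibition scaled to no-enzyme control; activation referenced to 0.3 nM enzyme wells.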

The target of experiment [15] is Alpha-galactosidase A (Homo sapiens) (UniProt P06280). Nature of the experiment: Counterscreen for Glucocerebrosidase Inhibitors: qHTS Assay for Human alpha-Galactosidase at pH 4.5 (AID 992). Further: 0% is about no effect. As to conditions: purified enzyme, fluorogenic substrate; series mostly up to 76.9 µM. Put shortly: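 Fluorogenic 1536-well qHTS at pH 4.5 (citrate, Tween-20): 2 nM enzyme, 80 uM 4-MU-alpha-galactoside, 20 min room temperature, NaOH/glycine stop. Titration 0.7 nM to 77 uM, data normalized to no-enzyme and full-activity controls, Hill-fitted AC50.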

The target of experiment [16] is alpha-glucosidase (Oryza sativa, rice) (UniProt Q653V4). Description: Counterscreen for Glucocerebrosidase Inhibitors: qHTS Assay for Rice alpha-Glucosidase at pH 5.0 (AID 997).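 Further: 0% = full activity with enzyme and -100% = basal without enzyme.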 As to conditions: rice alpha-glucosidase enzyme activity; series mostly up to 76.9 µM. Put shortly: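 Endpoint fluorogenic assay at pH 5.0: compounds (0.7 nM to 77 uM) titrated against 4 nM rice enzyme and 400 uM 4-MU-alpha-glucoside for 20 min at room temperature; NaOH/glycine stop, read ex 365/em 440 nm, Hill-fitted AC50.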

In experiment [17] the target is Cytochrome P450 2C9 (Homo sapiens) (UniProt P11712). Description: qHTS Assay for Inhibitors and Substrates of Cytochrome P450 2C9 (AID 883). Further: nearly all actives have a fitted effect of over 60% in size. Further: potency means the concentration at half of the fitted maximal effect. Particulars: recombinant CYP2C9, luciferin-H luminescence, 60 min; series mostly up to 57.1 µM. Put shortly:
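Inhibition of CYP2C9 is scored as loss of luminescence, with 57uM sulphaphenazole defining 100% inhibition. Substrate Luciferin-H is used at 100uM, equal to its KM; enzyme at 10nM in 25mM KPO4, 60 min at 37C with NADPH regeneration.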

In experiment [18] the target is Cytochrome P450 2D6 (Homo sapiens) (UniProt P10635). Nature of the experiment: qHTS Assay for Inhibitors and Substrates of Cytochrome P450 2D6 (AID 891).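 Further: luciferin methyl ether substrate demethylated by CYP2D6 with NADPH regeneration; on the % scale 0 is the no-effect control and ±100 the full control effect; nearly all actives have a fitted effect of over 60% in size.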 Particulars: recombinant CYP2D6, luciferin-ME EGE luminescence; series mostly up to 57.1 µM. Put shortly:
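Luminescent read-out of luciferin formed by 5 nM human CYP2D6 demethylating 30 uM Luciferin-ME EGE (Km level) over 60 min at room temperature after NADPH regeneration addition. Data normalized to full inhibition by 1.43 uM quinidine.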

Experiment [19] concerns the target Cytochrome P450 2C19 (Homo sapiens) (UniProt P33261). Nature of the experiment: qHTS Assay for Inhibitors and Substrates of Cytochrome P450 2C19 (AID 899). Further: nearly all actives have a fitted effect of over 60% in size. Further: potency means the concentration at half of the fitted maximal effect. On activity, negative = inhibition: on the % scale 0 is the no-effect control and ±100 the full control effect. As to conditions: recombinant CYP2C19, luciferin-H EGE luminescence; series mostly up to 57.1 µM. Put shortly:
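5nM enzyme + 10uM Luciferin-H EGE (=KM), 50mM KPO4; cpd pin-transferred, 10 min 37C; NADPH regen, 60 min 37C; stopped w/ luciferin detection reagent, 20 min; luminescence. Normalized to 57uM ketoconazole (AC100).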

Unmarked numbers belong to inactive results. Records with an inconclusive call do not appear. The source made the active and inactive calls. Unless noted, the call rests on the fitted dose curve; in most records, active means well fitted curve in the direction sought with a large enough effect; inconclusive means small, poorly fitted or top-dose-only effect, or another doubt; inactive means no such curve, though single readings can be large; an effect the other way counts as inactive or inconclusive. Where only a bound is given, the exact number is not on record here.

Sequence of DNA dC->dU-editing enzyme APOBEC-3G (Homo sapiens) (Q9HC16 whole entry, looked up): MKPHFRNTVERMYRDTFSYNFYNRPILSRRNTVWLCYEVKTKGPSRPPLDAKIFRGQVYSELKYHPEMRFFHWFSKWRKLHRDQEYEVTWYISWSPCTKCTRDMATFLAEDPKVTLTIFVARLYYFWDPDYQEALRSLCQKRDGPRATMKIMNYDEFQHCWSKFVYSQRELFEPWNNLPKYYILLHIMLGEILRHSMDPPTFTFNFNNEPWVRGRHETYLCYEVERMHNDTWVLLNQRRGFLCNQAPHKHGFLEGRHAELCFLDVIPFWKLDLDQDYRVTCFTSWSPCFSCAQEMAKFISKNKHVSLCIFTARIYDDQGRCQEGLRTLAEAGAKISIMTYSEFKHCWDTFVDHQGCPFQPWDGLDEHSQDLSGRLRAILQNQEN
Sequence of Cytochrome P450 2D6 (Homo sapiens) (P10635 whole entry, looked up): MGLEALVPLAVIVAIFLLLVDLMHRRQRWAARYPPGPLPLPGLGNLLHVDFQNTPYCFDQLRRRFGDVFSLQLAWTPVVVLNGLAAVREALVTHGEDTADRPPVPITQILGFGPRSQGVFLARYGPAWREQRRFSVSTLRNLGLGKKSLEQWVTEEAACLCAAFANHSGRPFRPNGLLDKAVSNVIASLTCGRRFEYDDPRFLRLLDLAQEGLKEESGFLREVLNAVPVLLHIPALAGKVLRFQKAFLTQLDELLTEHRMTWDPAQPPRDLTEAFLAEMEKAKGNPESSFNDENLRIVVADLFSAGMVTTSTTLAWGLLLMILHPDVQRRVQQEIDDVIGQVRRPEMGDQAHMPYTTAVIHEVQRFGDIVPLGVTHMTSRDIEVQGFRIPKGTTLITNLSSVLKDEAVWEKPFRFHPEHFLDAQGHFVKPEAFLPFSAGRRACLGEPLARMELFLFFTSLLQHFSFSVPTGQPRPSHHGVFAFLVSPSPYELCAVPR
Sequence of Cytochrome P450 1A2 (Homo sapiens) (P05177 whole entry, looked up): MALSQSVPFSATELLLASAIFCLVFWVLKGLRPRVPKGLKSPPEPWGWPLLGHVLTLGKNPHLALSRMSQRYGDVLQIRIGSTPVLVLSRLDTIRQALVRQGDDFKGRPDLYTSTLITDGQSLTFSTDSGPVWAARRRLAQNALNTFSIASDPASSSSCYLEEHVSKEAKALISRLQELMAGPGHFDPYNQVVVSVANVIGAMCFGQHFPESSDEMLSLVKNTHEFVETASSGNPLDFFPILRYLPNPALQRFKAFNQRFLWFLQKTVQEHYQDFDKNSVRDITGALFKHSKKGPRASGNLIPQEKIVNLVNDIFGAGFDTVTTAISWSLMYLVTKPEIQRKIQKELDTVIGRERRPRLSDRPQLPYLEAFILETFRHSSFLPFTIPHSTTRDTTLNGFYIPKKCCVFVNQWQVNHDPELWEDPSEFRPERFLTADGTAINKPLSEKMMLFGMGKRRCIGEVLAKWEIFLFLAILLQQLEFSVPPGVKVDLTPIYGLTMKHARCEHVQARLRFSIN
Sequence of Cytochrome P450 2C9 (Homo sapiens) (P11712 whole entry, looked up): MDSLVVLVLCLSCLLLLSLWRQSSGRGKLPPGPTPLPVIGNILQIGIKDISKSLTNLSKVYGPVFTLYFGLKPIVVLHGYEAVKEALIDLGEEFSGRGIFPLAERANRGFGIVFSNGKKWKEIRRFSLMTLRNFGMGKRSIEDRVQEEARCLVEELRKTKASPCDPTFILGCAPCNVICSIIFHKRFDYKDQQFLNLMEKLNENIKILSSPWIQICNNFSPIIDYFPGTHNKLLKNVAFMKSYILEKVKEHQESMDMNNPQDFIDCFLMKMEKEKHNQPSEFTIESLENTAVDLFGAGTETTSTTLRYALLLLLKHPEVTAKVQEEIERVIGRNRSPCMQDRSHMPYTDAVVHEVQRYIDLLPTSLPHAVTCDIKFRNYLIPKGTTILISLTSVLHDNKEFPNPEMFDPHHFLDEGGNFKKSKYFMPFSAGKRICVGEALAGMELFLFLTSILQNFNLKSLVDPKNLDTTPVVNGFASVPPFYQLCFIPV
Sequence of Cytochrome P450 2C19 (Homo sapiens) (P33261 whole entry, looked up): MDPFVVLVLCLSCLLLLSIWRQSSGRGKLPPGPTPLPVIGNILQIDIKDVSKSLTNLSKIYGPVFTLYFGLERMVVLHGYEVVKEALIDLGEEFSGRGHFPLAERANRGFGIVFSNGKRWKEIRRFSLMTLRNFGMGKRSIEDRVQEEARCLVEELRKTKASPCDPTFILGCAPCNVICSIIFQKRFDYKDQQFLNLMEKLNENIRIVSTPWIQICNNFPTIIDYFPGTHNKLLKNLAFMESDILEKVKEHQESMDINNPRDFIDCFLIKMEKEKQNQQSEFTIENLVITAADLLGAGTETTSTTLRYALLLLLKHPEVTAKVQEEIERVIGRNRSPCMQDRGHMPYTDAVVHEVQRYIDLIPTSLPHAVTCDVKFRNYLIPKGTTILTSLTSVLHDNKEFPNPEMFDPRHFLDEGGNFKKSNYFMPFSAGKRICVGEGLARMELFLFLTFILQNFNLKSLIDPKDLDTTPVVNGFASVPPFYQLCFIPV
Sequence of Cytochrome P450 3A4 (Homo sapiens) (P08684 whole entry, looked up): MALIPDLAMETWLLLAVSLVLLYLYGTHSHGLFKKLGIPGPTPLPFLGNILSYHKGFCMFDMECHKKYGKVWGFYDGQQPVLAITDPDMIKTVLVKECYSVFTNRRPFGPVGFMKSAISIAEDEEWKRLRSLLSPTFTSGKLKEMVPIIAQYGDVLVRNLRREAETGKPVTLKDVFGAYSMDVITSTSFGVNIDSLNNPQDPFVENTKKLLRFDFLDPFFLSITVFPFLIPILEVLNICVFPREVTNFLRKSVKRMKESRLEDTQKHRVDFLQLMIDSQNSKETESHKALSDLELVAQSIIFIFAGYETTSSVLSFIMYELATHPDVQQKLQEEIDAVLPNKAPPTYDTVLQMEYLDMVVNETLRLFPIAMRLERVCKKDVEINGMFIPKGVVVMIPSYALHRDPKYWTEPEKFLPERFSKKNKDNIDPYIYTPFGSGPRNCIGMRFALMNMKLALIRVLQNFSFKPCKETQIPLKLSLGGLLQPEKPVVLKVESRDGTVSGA
Sequence of Pyruvate kinase (Leishmania mexicana) (Q27686 2-499 E452W): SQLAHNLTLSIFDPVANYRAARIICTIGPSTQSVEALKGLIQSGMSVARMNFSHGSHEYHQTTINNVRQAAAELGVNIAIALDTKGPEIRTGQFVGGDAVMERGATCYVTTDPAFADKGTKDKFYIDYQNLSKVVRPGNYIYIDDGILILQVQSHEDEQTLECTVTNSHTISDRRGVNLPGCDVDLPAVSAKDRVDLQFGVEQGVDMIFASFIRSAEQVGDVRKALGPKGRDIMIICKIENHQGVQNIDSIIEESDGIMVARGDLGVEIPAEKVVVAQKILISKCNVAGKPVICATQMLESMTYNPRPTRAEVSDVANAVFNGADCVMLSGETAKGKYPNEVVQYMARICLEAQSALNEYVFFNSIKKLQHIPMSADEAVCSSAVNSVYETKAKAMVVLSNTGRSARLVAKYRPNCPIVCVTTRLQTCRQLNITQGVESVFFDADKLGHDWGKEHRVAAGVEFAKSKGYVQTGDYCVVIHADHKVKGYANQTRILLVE

With `O=c1cc(-c2ccccc2O)oc2cc(O)cc(O)c12`, the Potency is 0.251 µM (active) in experiment [1], more than 46 µM in experiment [2], more than 46 µM in experiment [3] and 3.98 µM (active) in [6]. Further, the Potency result in experiment [4], in [5] and in experiment [7] was “inactive” each time. The result in experiment [8] was inactive.

On to `Cc1cc(C)c(/C=C2/C(=O)Nc3ccccc32)[nH]1`, for which, in experiment [1], the Potency is 0.794 µM (active). In addition, the activity, negative = inhibition in experiment [9] is -25.4% [at 38 µM]. For the same compound, the Potency entry in [5], in experiment [11], in [12] and in experiment [13] was “inactive” throughout. In addition, the result in [10], in experiment [14], in [15] and in experiment [16] was inactive.

In the case of `CC(=O)Oc1cc(OC(C)=O)c2c(=O)cc(-c3ccc(OC(C)=O)c(OC(C)=O)c3)oc2c1`, the Potency in experiment [1] is 3.16 µM (active); in experiment [2], more than 46 µM; in experiment [3], more than 46 µM; in experiment [4], 10 µM (active). In addition, the Potency entry in experiment [5], in experiment [17], in [7] and in [18] was “inactive” throughout. For the same compound, the result in [8] was inactive.

With `COc1ccc(OC)c([C@H]2Nc3ccccc3NC3=C2C(=O)CC(C)(C)C3)c1Br`, the Potency in experiment [1] was 20 µM (active); in experiment [2], more than 46 µM; in experiment [3] it was more than 46 µM; in experiment [17], 31.6 µM (active); in experiment [19], 3.16 µM (active). Moreover, the Potency result in [4], in experiment [5] and in experiment [18] was “inactive” throughout.

`COc1cc2c(cc1OC)-c1c(OC)c(OC)cc3ccnc(c13)C2=O`: the Potency was 0.0794 µM (active) in experiment [1], more than 46 µM in [2], more than 46 µM in experiment [3] and 2.51 µM (active) in [6]. The Potency entry in experiment [4] and in experiment [7] was “inactive” in each case. Also, in experiment [8], the compound was called inactive.

Take `O=c1c(O)c(-c2ccc(O)cc2)oc2ccc(O)cc12`: the Potency in [1] was 0.2 µM (active); in experiment [2], more than 46 µM; in experiment [3] it was more than 46 µM. The Potency entry in experiment [4], in experiment [5], in experiment [7], in [18] and in experiment [19] was “inactive” in each case. The outcome in [8] was inactive.

As to `C[C@H]1[C@H](C)CC[C@@]2(C(=O)O)CC[C@]3(C)C(=CC[C@H]4[C@@]5(C)C[C@@H](O)[C@H](O)[C@@](C)(CO)[C@@H]5CC[C@@]43C)[C@@H]12`, the Potency result in [1], in experiment [4], in experiment [5], in experiment [17], in [18] and in [19] was “inactive” in each case. The Potency in experiment [2] and in [3] was more than 46 µM in each case.

Consider `C=C(CO)[C@H]1Cc2c(ccc3c2O[C@H]2COc4cc(OC)c(OC)cc4[C@@H]2C3=O)O1`, for which the Potency entry in experiment [1], in experiment [4], in [5] and in experiment [18] was “inactive” in each case. Moreover, the Potency in [2] and in [3] was more than 46 µM throughout.

For the compound `C=C1C(=O)O[C@H]2C[C@@]3(C)CCCC(=C)[C@@H]3C[C@H]12`, the Potency in experiment [1] is 20 µM (active); in experiment [2], more than 46 µM; in experiment [3] it was more than 46 µM; in [5], 7.55 µM (active); in experiment [19] it was 2.51 µM (active). Besides, the Potency result in experiment [4] is “inactive”.
